In PubChem BioAssay:
Values joined by “and” are separate entries in the source; they are usually repeats but may differ in a detail not shown here. Equal entries are not always repeated. Active and inactive are the calls of the source.

How the values were obtained:
[1] = test system: Plasmodium falciparum Sir2 (PF13_0152, Sir2A); assay: Plasmodium falciparum Sir2A binding compounds – biochemical, small-molecule microarray, 635 nm fluorescence, primary screen (AID 1098); conditions: fluorescence 635 nm, higher = more signal;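 note: score merges spot fluorescence intensity with its signal-to-noise ratio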
[2] = probe aDKK1 binding to arrayed compounds – biochemical, biotinylated probe, 635/667 nm fluorescence, primary screen (AID 1099); conditions: small-molecule microarray, higher = more signal;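 note: score merges 667nm spot fluorescence with signal to noise across triplicate slides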
[3] = probe aCHRDL2 binding to arrayed compounds – biochemical, biotinylated probe, 635/667 nm fluorescence, primary screen (AID 1100); conditions: small-molecule microarray, higher = more signal
[4] = change in splice reporter luminescence, either direction, cell-based, HEK293, spliceosome inhibition project, primary screen (AID 1101); conditions: HEK293 splicing luciferase reporter, 24 h, higher = more signal, called active from +8 up or from −8 down;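 note: HEK293 cells carrying a splicing-competent luciferase reporter gene; test concentration not given here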
[5] = molecular target: Fibroblast growth factor 10 (Homo sapiens) (UniProt O15520); assay: compounds binding fibroblast growth factor 10 – biochemical, small-molecule microarray, 635 nm fluorescence, primary screen (AID 1102); conditions: FGF10 binding, fluorescence 635 nm, higher = more signal
[6] = test system: glycogen synthase kinase-3 (GSK3A per assay name; protocol says GSK3B); assay: compounds binding glycogen synthase kinase-3 – biochemical, small-molecule microarray, 635 nm fluorescence, GSK3A, primary screen (AID 1103); conditions: fluorescence 635 nm, higher = more signal; note: the record names both GSK3A and GSK3B
[7] = molecular target: Epidermal growth factor receptor (Homo sapiens) (UniProt P00533); assay: compounds binding epidermal growth factor receptor – biochemical, small-molecule microarray, 635 nm fluorescence, primary screen (AID 1104); conditions: EGFR binding, higher = more signal;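 note: score merges 667 nm emission intensity with spot signal to noise over triplicate slides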
[8] = molecular target: Follistatin-related protein 3 (Homo sapiens) (UniProt O95633); assay: compounds binding follistatin-related protein 3 – biochemical, small-molecule microarray, 635 nm fluorescence, primary screen (AID 1105); conditions: FSTL3 binding, higher = more signal;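 note: score merges emission near 667 nm and signal to noise per printed spot across three slides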
[9] = molecular target: Dickkopf-related protein 1 (Homo sapiens) (UniProt O94907); assay: small molecules binding DKK1 protein – biochemical, small-molecule microarray, 635 nm fluorescence scan, primary screen (AID 1106); conditions: higher = more signal;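 note: score merges emission near 667 nm with signal to noise over three replicate slides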
[10] = test system: Inhibin beta A chain (activin A); assay: small molecules binding activin A – biochemical, small-molecule microarray, 635 nm fluorescence scan, primary screen (AID 1107); conditions: INHBA, higher = more signal;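 note: mouse activin A protein probed at 4.33 µg/mL on printed slides; score merges bound-protein fluorescence near 667 nm with spot signal-to-noise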
[11] = test system: Human papillomavirus type 1a protein E7 (residues 44-93); assay: small molecules binding HPV E7 44-93 – biochemical, small-molecule microarray, residues 44-93, 635 nm fluorescence, primary screen (AID 1108); conditions: fluorescence 635 nm, higher = more signal;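 note: E7 fragment applied at 1 µg/mL in TBST for 1 h at 4 C; score combines spot fluorescence with its signal to noise ratio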
[12] = hepatitis C replication reporter changes, two-sided – Huh7 cells, luciferase reporter, HCV replication inhibitor project, primary screen (AID 1109); conditions: Huh7 HCV replicon luciferase reporter, 48 h; higher = more signal;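 note: huh7 hepatoma cells harbouring a luciferase neomycin HCV replicon reporter; luciferase luminescence as measure of HCV replicon replication; test concentration not given here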
[13] = molecular target: Left-right determination factor 2 (Homo sapiens) (UniProt O00292); assay: small molecules binding LEFTY2 protein – biochemical, small-molecule microarray, 635 nm fluorescence scan, primary screen (AID 1110); conditions: higher = more signal
[14] = molecular target: Calmodulin-1 (Homo sapiens) (UniProt P0DP23); assay: small molecules binding calmodulin-1 with EGTA – biochemical, small-molecule microarray, Cy5-labelled CALM1, profiling panel (AID 1111); conditions: Cy5-CALM1 binding fluorescence, higher = more signal;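 note: labelled calmodulin applied in Tris saline Tween buffer holding calcium plus EGTA and DTT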
[15] = molecular target: Calmodulin-1 (Homo sapiens) (UniProt P0DP23); assay: small molecules binding Ca-loaded calmodulin-1 – biochemical, small-molecule microarray, Cy5-labelled CALM1, plus calcium, artefact control for SMM control-protein annotation, profiling panel (AID 1112); conditions: Cy5-CALM1 binding fluorescence, higher = more signal;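 note: score merges spot fluorescence with signal to noise from triplicate slides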
[16] = probe aWnt5a binding to arrayed compounds – biochemical, biotinylated probe, 635/667 nm fluorescence, primary screen (AID 1113); conditions: small-molecule microarray, higher = more signal;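 note: score merges 667 nm fluorescence intensity with signal-to-noise per printed feature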
[17] = probe aShh binding to arrayed compounds – biochemical, biotinylated probe, 635/667 nm fluorescence, primary screen (AID 1114); conditions: small-molecule microarray, higher = more signal;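 note: probe is biotin-labelled aShh protein from a stem cell growth factor screen; measures binding of labelled protein to compounds printed on the slide; score merges feature fluorescence at 667 nm with signal-to-noise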
[18] = probe aNog binding to arrayed compounds – biochemical, biotinylated probe, 635/667 nm fluorescence, primary screen (AID 1115); conditions: small-molecule microarray, higher = more signal;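 note: probe is biotinylated aNog protein used at 0.15 µg/mL for 1 h at 4 C; z-score combines 667 nm fluorescence of each spot with its signal to noise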
[19] = molecular target: Torsin-1A-interacting protein 1 (Homo sapiens) (UniProt Q5JTV8); assay: compound microarray binding of lysate hLAP1 – cell lysate, small-molecule microarray, COS7 lysate, 635/667 nm fluorescence, primary screen (AID 1116); conditions: 635 nm fluorescence, higher = more signal
[20] = molecular target: Alpha-bungarotoxin (Bungarus multicinctus) (UniProt P60615); assay: compounds binding labelled alpha-BTX control protein – biochemical, small-molecule microarray, Alexa647 label, 635/667 nm fluorescence, artefact control for SMM control protein annotation, profiling panel (AID 1117); conditions: alpha-BTX-A647 binding fluorescence, higher = more signal
Chain of Alpha-bungarotoxin (Bungarus multicinctus) (P60615 whole entry, looked up): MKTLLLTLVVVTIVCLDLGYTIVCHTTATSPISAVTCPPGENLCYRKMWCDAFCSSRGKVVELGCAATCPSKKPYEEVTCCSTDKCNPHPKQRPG

Chain of Epidermal growth factor receptor (Homo sapiens) (P00533 whole entry, looked up): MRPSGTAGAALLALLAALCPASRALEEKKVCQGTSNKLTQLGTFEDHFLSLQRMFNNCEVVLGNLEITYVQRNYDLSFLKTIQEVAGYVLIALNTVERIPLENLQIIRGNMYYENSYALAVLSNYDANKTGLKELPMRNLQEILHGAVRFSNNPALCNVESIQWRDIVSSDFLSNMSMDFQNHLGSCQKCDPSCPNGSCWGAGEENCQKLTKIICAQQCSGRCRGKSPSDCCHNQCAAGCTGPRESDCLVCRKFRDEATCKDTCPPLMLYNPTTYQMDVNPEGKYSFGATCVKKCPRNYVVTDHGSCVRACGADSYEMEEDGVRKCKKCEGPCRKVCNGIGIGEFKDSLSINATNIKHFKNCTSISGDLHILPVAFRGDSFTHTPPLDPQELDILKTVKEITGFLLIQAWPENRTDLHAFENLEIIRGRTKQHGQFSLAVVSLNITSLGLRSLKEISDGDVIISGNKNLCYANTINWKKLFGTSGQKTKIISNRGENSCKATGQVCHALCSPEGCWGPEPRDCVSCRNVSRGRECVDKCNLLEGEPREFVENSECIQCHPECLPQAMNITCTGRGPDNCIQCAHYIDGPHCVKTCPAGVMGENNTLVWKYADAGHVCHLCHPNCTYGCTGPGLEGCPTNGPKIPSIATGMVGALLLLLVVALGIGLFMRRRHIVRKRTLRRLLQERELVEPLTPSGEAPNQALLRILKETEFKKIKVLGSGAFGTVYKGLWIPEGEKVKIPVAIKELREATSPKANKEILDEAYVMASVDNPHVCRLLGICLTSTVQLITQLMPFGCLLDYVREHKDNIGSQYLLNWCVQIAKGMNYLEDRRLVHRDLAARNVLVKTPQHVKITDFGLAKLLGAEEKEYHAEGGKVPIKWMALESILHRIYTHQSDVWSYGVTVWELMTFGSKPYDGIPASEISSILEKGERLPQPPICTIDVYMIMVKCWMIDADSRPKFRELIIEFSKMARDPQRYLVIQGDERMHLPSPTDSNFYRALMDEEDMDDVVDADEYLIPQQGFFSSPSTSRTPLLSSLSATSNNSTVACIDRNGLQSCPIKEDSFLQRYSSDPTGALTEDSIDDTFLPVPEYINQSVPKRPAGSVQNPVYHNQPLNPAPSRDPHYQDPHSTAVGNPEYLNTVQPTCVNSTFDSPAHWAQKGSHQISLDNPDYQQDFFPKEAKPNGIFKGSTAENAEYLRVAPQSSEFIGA
Chain of Left-right determination factor 2 (Homo sapiens) (O00292 whole entry, looked up): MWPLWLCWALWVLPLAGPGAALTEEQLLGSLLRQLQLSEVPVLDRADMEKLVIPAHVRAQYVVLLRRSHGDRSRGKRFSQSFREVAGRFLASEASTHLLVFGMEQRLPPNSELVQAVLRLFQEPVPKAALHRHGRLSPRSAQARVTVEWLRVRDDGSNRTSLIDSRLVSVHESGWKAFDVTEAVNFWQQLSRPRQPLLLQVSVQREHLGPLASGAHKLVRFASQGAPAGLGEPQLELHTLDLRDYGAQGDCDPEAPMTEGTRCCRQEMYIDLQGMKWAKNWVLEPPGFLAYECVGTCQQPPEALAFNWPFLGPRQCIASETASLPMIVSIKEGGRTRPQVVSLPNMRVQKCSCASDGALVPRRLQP
Chain of Dickkopf-related protein 1 (Homo sapiens) (O94907 whole entry, looked up): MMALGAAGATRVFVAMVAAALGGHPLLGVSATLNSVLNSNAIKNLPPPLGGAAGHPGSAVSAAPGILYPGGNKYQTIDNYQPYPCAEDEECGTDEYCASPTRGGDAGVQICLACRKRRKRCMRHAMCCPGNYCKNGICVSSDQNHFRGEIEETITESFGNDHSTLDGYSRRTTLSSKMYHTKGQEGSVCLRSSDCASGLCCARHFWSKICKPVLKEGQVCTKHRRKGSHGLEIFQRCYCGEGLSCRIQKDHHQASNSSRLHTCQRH
Chain of Fibroblast growth factor 10 (Homo sapiens) (O15520 whole entry, looked up): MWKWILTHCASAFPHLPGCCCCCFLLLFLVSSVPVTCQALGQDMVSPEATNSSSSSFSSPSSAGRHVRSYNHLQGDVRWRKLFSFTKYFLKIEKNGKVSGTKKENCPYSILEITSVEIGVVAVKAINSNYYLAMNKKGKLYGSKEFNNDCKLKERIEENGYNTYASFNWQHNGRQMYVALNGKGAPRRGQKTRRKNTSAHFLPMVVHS
Chain of Follistatin-related protein 3 (Homo sapiens) (O95633 whole entry, looked up): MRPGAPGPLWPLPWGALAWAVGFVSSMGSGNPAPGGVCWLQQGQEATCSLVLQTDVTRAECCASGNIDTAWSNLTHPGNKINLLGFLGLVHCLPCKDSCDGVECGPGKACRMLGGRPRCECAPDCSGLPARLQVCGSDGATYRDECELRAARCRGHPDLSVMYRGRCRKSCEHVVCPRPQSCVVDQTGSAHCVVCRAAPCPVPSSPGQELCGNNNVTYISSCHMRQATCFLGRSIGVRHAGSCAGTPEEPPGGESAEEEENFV
Chain of Torsin-1A-interacting protein 1 (Homo sapiens) (Q5JTV8 whole entry, looked up): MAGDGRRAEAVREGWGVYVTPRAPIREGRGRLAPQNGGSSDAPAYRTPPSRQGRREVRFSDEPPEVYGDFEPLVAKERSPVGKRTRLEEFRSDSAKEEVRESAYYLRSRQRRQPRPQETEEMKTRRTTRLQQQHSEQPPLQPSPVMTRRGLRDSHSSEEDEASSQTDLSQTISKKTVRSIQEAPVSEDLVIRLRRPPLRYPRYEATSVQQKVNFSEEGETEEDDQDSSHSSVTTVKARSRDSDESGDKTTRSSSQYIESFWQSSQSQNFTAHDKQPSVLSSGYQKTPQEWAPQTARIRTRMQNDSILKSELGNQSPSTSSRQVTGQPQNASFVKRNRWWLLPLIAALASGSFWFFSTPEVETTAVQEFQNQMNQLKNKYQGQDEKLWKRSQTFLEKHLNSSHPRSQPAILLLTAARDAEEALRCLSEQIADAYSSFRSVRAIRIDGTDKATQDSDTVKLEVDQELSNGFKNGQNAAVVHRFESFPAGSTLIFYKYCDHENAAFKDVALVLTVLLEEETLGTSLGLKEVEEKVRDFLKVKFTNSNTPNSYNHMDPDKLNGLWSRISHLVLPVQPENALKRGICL

Row | Structure (SMILES) | composite z-score [1] | composite z-score [2] | composite z-score [3] | z-score [4] | composite z-score [5] | composite z-score [6] | composite z-score [7] | composite z-score [8] | composite z-score [9] | composite z-score [10] | composite z-score [11] | z-score [12] | composite z-score [13] | composite z-score [14] | composite z-score [15] | composite z-score [16] | composite z-score [17] | composite z-score [18] | composite z-score [19] | composite z-score [20]
1 | C=CC[C@@H](O)c1ccc(O)c(F)c1 | 0.358 and 0.514 | -0.388 and -0.293 | 0.92 and 0.751 | -0.55 (inactive) and -1.23 (inactive) | -1.38 and -0.756 | -1.43 and -0.85 | -1.81 and -1.65 | -2.63 and -1.02 | -1.95 and -0.898 | -2.07 and -0.334 | -0.612 and -0.685 | -0.947 and 0.848 | -2.46 and -1.47 | -0.75 and -1.41 | 0.0576 and -0.0804 | -0.0399 and -0.278 | -0.332 and -0.124 | -0.116 and -0.62 | -0.635 and -0.47 | -1.9 and -2.33
2 | CC(C)=CCCC(C)=CCON=C1C[C@@H](O)[C@@H](O)[C@@H]2[C@@H]3C(=O)N([C@@H](C)c4ccccc4)C(=O)[C@@H]3CC[C@H]12 | 0.948 | -0.238 | -0.213 | -1.19 (inactive) | 0.739 | 0.692 | 0.525 | 0.718 | 0.645 | 1.15 | 0.893 | -0.745 | 0.773 | -0.282 | -0.782 | -0.0644 | 0.265 | -0.44 | 0.166 | 0.417
3 | COC(=O)C1=C(C)N(Cc2ccccc2)[C@]23O[C@](C(=O)OC)(C(=O)N2[C@@H]1c1ccccc1)[C@H]1CCCC(=O)[C@H]13 | 0.355 and 0.285 | 0.0172 and -0.338 | -0.298 and -0.45 | -0.0479 (inactive) and -1.41 (inactive) | 0.526 and 0.72 | 0.201 and 0.287 | 0.218 and 0.506 | 0.336 and 0.515 | 0.421 and 0.508 | 0.518 and 0.15 | -0.525 and 0.155 | -3.35 and -1.15 | 0.877 and 0.588 | -0.127 and -0.222 | 0.0491 and -0.499 | -0.0792 and -0.0462 | -0.0146 and -0.0553 | -0.275 and -0.367 | 0.206 and 0.139 | 0.787 and 0.0026
4 | CCN1C(=O)[C@H]2[C@H]3[C@H](O)[C@H](O)CC(=NNC(=O)OCc4ccc(OC)cc4)[C@H]3CC[C@H]2C1=O | 0.182 | 1.55 | 1.27 | -0.324 (inactive) | 0.178 | -0.152 | -0.698 | 0.0229 | -0.819 | 0.0193 | -0.432 | 0.182 | 0.261 | -0.222 | 0.161 | 0.0597 | 0.0611 | 0.664 | 0.537 | 0.379
5 | CCOC(=O)[C@H](CC(C)C)NC(=O)CCC1CC(OC(=O)NCc2cccc3ccccc23)CC2(CCCC(COC(=O)NCc3ccccc3)O2)O1 (stereo not given in full) | 0.929 | -0.299 | -0.103 | -2.18 (inactive) | -0.242 | -0.97 | -0.152 | -0.499 | -0.311 | 0.493 | -0.931 | -0.132 | -0.0479 | -0.195 | -0.559 | -0.152 | -0.282 | -0.0029 | -0.61 | -0.274
6 | C=CCN(C(=O)C1N(CCCCCCO)C(=O)C2C(C(=O)O)C3C=CC21O3)c1ccc(OC)cc1 (stereo not given) | 1.04 and -1.32 | 0.0787 and 0.332 | 1.27 and 1.18 | -1.67 (inactive) and -0.118 (inactive) | -0.791 and -1.26 | -0.329 and -0.852 | -2.79 and -2.32 | -2.58 and -1.84 | -2.84 and -2.35 | -1.71 and -1.78 | -0.862 and -1.21 | -0.67 and -0.824 | -3.9 and -3.75 | -0.0411 and -1.13 | 0.734 and 0.0742 | -0.224 and -0.124 | -0.0011 and 0.551 | 0.692 and 0.838 | 2.83 and 1.74 | -2.05 and -1.37
7 | O=C(NN=C1C[C@@H](O)[C@@H](O)[C@@H]2[C@@H]3C(=O)N(Cc4ccc5c(c4)OCO5)C(=O)[C@@H]3CC[C@H]12)OCc1ccccc1 | -0.345 | 0.118 | 0.298 | 0.0692 (inactive) | -0.464 | -1.2 | -0.0036 | -0.904 | -1.57 | -2.22 | -0.984 | 0.401 | 0.227 | -0.643 | -1.29 | 0.0718 | 0.0796 | -0.363 | -0.842 | -0.394
8 | CCOC(=O)[C@@H]1CC2O[C@]23C[C@@H]1C(=O)N1CCC[C@@H]1[C@H]3O[Si](C)(C)C(C)(C)C (stereo not given in full) | -0.494 and -0.107 | -0.557 and -0.234 | -0.645 and -0.63 | 0.559 (inactive) and 0.577 (inactive) | -0.438 and 0.433 | -0.755 and 0.491 | -0.133 and -0.303 | -0.937 and 0.184 | 0.389 and 0.364 | 0.456 and 0.999 | -1.22 and -0.182 | -0.417 and -0.4 | -0.125 and 0.446 | -0.46 and -0.641 | -0.748 and -0.252 | -0.251 and -0.124 | -0.299 and -0.197 | -0.321 and -0.134 | -0.826 and -0.136 | 0.102 and -0.667
9 | CO[C@H]1COC(=O)CC=C[C@@H](C)COC(=O)[C@H](CCSC)NC(=O)CC=C[C@@H]1C | 0.536 and 0.111 | -0.51 and -0.591 | -1.59 and -2.05 | 0.191 (inactive) and -0.244 (inactive) | 1.12 and 1.16 | 1.29 and 1.3 | 1.28 and 1.69 | 1.57 and 1.49 | 2.29 and 2.22 | 0.626 and -0.119 | -0.467 and -0.849 | -0.0216 and -0.567 | 1.6 and 1.71 | -0.957 and -2.78 | -1.75 and -3.46 | -0.136 and -0.197 | -0.138 and -0.34 | -0.385 and -0.754 | 0.995 and 0.363 | -0.933 and -1.69
10 | COC(=O)[C@@]1(Cc2ccccc2)[C@H]2c3cc(C(=O)N(C)C)n(C[C@H](O)CO)c3C[C@H]2CN1C(=O)c1ccccc1 | 0.544 and 0.831 | 0.781 and 0.66 | 0.761 and 1.21 | -2.37 (inactive) and 1.46 (inactive) | -0.397 and 0.483 | -0.137 and -0.227 | -0.647 and 0.374 | -0.397 and 0.0048 | -0.907 and -0.236 | 0.985 and 1.1 | 1.13 and -0.569 | -0.38 and -0.668 | -0.724 and 0.396 | 0.205 and 2.39 | 0.696 and 0.624 | -0.0346 and 0.0297 | 1.03 and 0.0469 | 0.373 and 1.04 | 2.36 and 1.1 | -0.33 and 0.13
